Measurements taken from PubChem BioAssay AID463082 (The Scripps Research Institute Molecular Screening Center, 2010).
The whole screen tested about 330,000 compounds, of which about 4,900 (1.5%) were called active. This is one part of a sample in which actives are shown more often than they occur.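 The calls were made as follows: active = inhibition above the mean inhibition across the screen plus 3 SD (cut at about 25% in these data); inactive = the rest.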

target: Platelet-activating factor acetylhydrolase (Homo sapiens) (UniProt Q13093); experiment: pPAFAH enzyme inhibitors, primary screen, biochemical, fluorescence polarization, human (AID 463082); details: recombinant pPAFAH, FP-rhodamine probe fluorescence polarization; at 3.39 µM; stronger effect = higher value;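 also: inhibitors block binding of the rhodamine activity-based probe so polarization drops; 0% = enzyme with DMSO and 100% = wells lacking pPAFAH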
Sequence (Q13093 whole entry, looked up): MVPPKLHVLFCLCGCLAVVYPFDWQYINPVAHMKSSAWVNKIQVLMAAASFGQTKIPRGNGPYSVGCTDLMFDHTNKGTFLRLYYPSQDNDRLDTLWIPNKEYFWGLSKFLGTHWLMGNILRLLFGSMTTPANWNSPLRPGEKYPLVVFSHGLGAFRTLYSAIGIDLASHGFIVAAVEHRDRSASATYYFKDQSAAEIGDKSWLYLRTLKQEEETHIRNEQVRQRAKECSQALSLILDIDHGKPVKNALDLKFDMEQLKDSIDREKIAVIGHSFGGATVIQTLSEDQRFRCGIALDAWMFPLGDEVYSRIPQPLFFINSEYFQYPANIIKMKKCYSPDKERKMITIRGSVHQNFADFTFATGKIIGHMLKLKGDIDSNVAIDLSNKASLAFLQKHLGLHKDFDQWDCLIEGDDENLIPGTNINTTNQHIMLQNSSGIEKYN

| Compound | inhibition |
| --- | --- |
| O=C(OCC1OC(Oc2ccc(O)cc2)C(O)C(O)C1O)c1ccccc1 (configuration not stated) | 3.51% (inactive) |
| O=C(NCCN1CCOC1=O)C1CCC(=O)N(CCc2ccc(Cl)cc2)C1 (configuration not stated) | 6.31% (inactive) |
| COc1cc(C(=O)Nc2oc(-c3ccccc3)c(-c3ccccc3)c2C#N)cc(OC)c1OC | 4.29% (inactive) |
| COc1ccc(Cn2nnc3c(=O)[nH]c(C4CCN(C(=O)c5ccccc5Cl)CC4)nc32)cc1 | 9.22% (inactive) |
| CC(C)c1ccc(NC(=S)NNc2ccc(Cl)c(C(=O)O)c2)cc1 | 38.3% (active) |
| CN(C)c1ccc(N/C=C/C(=O)C(F)(F)F)cc1 | 42.4% (active) |
| CC(C)(C)NC(=O)NC(=O)COC(=O)C1(C)CC1(Cl)Cl (configuration not stated) | 4.74% (inactive) |
| COc1ccccc1N1CC(O)=C(c2nc3ccccc3s2)C1=N | 32.9% (active) |
| CCN(CCCNC(=O)C1CCN(S(=O)(=O)c2cnc[nH]2)CC1)c1ccccc1 | -2.66% (inactive) |
| O=C(O)c1cccc(NC(=S)N/N=C/c2c[nH]c3ccccc23)c1 | 26.4% (active) |
| Cc1ccccc1C(=O)Nc1cccc(-c2nnc(SCC(=O)O)n2C)c1 | -1.6% (inactive) |
| Cc1ccc(NC(=O)Cc2nc(COC(=O)C(C)NS(=O)(=O)c3ccc(C)cc3)cs2)cc1 (configuration not stated) | 32.8% (active) |
| O=C(COc1ccc(S(=O)(=O)NCCc2ccccc2)cc1)N1CCCC1 | 26.8% (active) |
| Cc1ccc2nc(-c3ccc(SCC(=O)Nc4cc(C)on4)nc3)[nH]c2c1 | -7.51% (inactive) |
| CC(C)(C)NC(=O)NC(=O)COC(=O)CCC1CCCCC1 | 29.9% (active) |
| Cc1ccc(/C=C2\SC(=S)N(CCC(=O)Nc3ccc(O)cc3)C2=O)cc1 | 4.61% (inactive) |
| O=S(=O)(c1ccc(NC(=S)NN=C(C2CC2)C2CC2)cc1)N1CCOCC1 | 15% (inactive) |
| Cc1cccc(C)c1NC(=O)CCS(=O)(=O)c1cccc2nsnc12 | -6.43% (inactive) |
| COc1ccc(-n2cnnc2SCC(=O)Nc2cccc(S(N)(=O)=O)c2)cc1 | 3.84% (inactive) |

| Compound | inhibition |
| --- | --- |
| CN(C)S(=O)(=O)c1cccc(-c2nn(-c3ccccc3)cc2/C=C2\SC(=S)N(CC(=O)O)C2=O)c1 | 38.2% (active) |
| Fc1ccc(-n2c(Cc3ccccc3)nnc2SCc2nc(-c3ccc(Cl)cc3)no2)cc1 | 8.28% (inactive) |
| Cc1cc(NC(=O)CSc2nnc(-c3ccco3)n2N)no1 | 1.38% (inactive) |
| Cc1ccccc1CN1C[C@@H]2C[C@@H](c3cn(C)nc3-c3ccccc3)N3CCC[C@@]23C1=O | 8.05% (inactive) |
| COc1cc(OC)c(/C=N/NC(=O)c2ccc([N+](=O)[O-])cc2)cc1Br | 2.36% (inactive) |
| O=C(NCCCN1CCCC1=O)c1cccc(S(=O)(=O)NCc2ccccc2)c1 | 5.61% (inactive) |
| CC(C)CNC(=O)C(=O)Nc1ccc(N(C)C)cc1 | -8.71% (inactive) |
| CCOc1ccc(N(C)S(=O)(=O)c2cnc[nH]2)cc1 | 4.67% (inactive) |
| COc1ccc(/C=C(\NC(=O)c2ccccc2)C(=O)NCCN2CCOCC2)cc1OC | 4.35% (inactive) |
| C=C1c2cccc(OC)c2O[C@H](C(=O)OCC)[C@@H]1CCCCCC | 9.96% (inactive) |
| C=CCn1c(Oc2ccc(C(=O)OC)cc2)nc2c1c(=O)n(C)c(=O)n2C | -2.33% (inactive) |
| Cc1ccc(NC(=O)c2c(NC(=O)CCC(=O)O)sc3c2CCCCC3)cc1 | 24.6% (active) |
| CCc1cccc(C)c1NC(=O)CSc1nnc(-c2ccco2)n1N | -2.12% (inactive) |
| Cc1cc(C(=O)N/N=C/c2ccc(O)c([N+](=O)[O-])c2)c(C)n1-c1ccc(F)cc1 | 33.4% (active) |
| O=C(COC(=O)COc1cccc(F)c1)NCC1CCCCC1 | 7.16% (inactive) |
| CN(CC(=O)Nc1ccc(OC(F)(F)F)cc1)C(=O)C1CCC1 | 2.02% (inactive) |
| COc1ccc2nc(SCc3ccccc3)nc(C)c2c1 | 3.07% (inactive) |
| O=C(COC(=O)Cc1ccc([N+](=O)[O-])cc1)NC1CCCCCC1 | 12.4% (inactive) |
| Cc1cc(/C=N/NC(=O)CC2(C)OCCO2)c(C)n1-c1ccc(Cl)c(Cl)c1 | 27.6% (active) |

| Compound | inhibition |
| --- | --- |
| S=c1nccc(-c2cc(Cl)sc2Cl)[nH]1 | 4.56% (inactive) |
| CCn1c(N)c(Br)c(=O)[nH]c1=O | 0.06% (inactive) |
| COc1ccccc1N1CC(C(=O)NCCN2C(=O)S/C(=C\c3cccnc3)C2=O)CC1=O (configuration not stated) | 4.51% (inactive) |
| CN(C)c1ccc(C(=S)N2CCN(C(=S)Nc3ccc(Cl)cc3)CC2)cc1 | 1.77% (inactive) |
| CC(=O)Nc1ccccc1OC(=O)N1CCOCC1 | -0.96% (inactive) |
| CN(C)S(=O)(=O)N1CCC(Oc2cccc(C(=O)NCCCC3CCCC3)c2)CC1 | 3.19% (inactive) |
| CSc1ccc(C(=O)C2CCCN(C(=O)c3ccc(C)nc3)C2)cc1 (configuration not stated) | 5.05% (inactive) |
| OCCCC1CCCCN1Cc1nc(Cc2ccccc2Cl)no1 (configuration not stated) | -2.08% (inactive) |
| COc1ccc(N(CC(=O)Nc2cc(OC)cc(OC)c2)S(=O)(=O)c2c(C)n[nH]c2C)cc1 | 1.91% (inactive) |
| O=[N+]([O-])c1ncc(Br)cc1Nc1ccccc1 | 0.58% (inactive) |
| O=C(CCCN1C(=O)/C(=C/c2ccccc2)SC1=S)Nc1ccc(O)cc1 | 3.48% (inactive) |
| CC(=O)Nc1ccc(NC(=O)C2CCCN(S(=O)(=O)c3ccc(Cl)cc3)C2)cc1 (configuration not stated) | 0.93% (inactive) |
| CC(C)n1cnc2c(NCc3ccccc3)cc(OCC3CCN(C)CC3)cc21 | 11.1% (inactive) |
| CC(=O)N1CCN(C(=O)c2cc(-c3ccc(Cl)s3)nc3ccccc23)CC1 | 3.56% (inactive) |
| COc1ccc(/C=C/C(=O)c2cc(Br)ccc(=O)c2O)cc1 | 40.7% (active) |
| COc1cc(CN2CCC(C(N)=O)CC2)ccc1OCc1ccccc1 | 0.32% (inactive) |
| CC(=O)N1c2ccc(S(=O)(=O)NCCC(=O)N(C)C3CCCCC3)cc2CC1C (configuration not stated) | 1.62% (inactive) |
| C[C@H](CO)N1C[C@H](C)[C@@H](CN(C)C(=O)Nc2ccc3c(c2)OCO3)Oc2c(cccc2N(C)C)C1=O | 3.8% (inactive) |
| CCCC(C)C(=O)NCc1ccncc1 (configuration not stated) | -2.95% (inactive) |
